A short description of experiment [1]: NCI Yeast Anticancer Drug Screen. Data for the rad50 strain (AID 155).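 Note: 0% = growth of vehicle-only cultures of the same strain.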 The following applies: S. cerevisiae rad50 strain growth inhibition, stronger effect = higher value. In short, it runs like this:
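Genetically altered yeast (DNA repair pathway); compound treatment; growth inhibition vs vehicle ctrl.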

The nature of experiment [2]: NCI Yeast Anticancer Drug Screen. Data for the mec2-1 strain (AID 157). The following applies: S. cerevisiae mec2-1 strain, stronger effect = higher value. In short, it runs like this: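 Vehicle-treated cultures served as reference for growth inhibition of compound-exposed mec2-1 yeast.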
Experiment [3] can be described thus: NCI Yeast Anticancer Drug Screen. Data for the sgs1 mgt1 strain (AID 161).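 Note: 0% = growth of cultures given vehicle only.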 The conditions noted are these: S. cerevisiae sgs1 mgt1 strain, stronger effect = higher value. In short, it runs like this:
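Genetically altered yeast, compound exposure, growth inhibition relative to vehicle.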

Experiment [4] is described as follows: NCI Yeast Anticancer Drug Screen. Data for the cln2 rad14 strain (AID 165).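 Note: 0% = growth equal to vehicle treated cultures.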 The conditions noted are these: S. cerevisiae cln2 rad14 strain, stronger effect = higher value. The method, boiled down:
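Each compound was tested on cln2 rad14 yeast. Inhibition of growth was calculated against vehicle-exposed controls.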

A short description of experiment [5]: NCI Yeast Anticancer Drug Screen. Data for the bub3 strain (AID 167). The following applies: S. cerevisiae bub3 mutant strain, stronger effect = higher value. In short, it runs like this:
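Yeast carrying a defined mutation is treated with each compound, and growth is compared with that of vehicle-exposed cells to give inhibition.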

Experiment [6] is described as follows: NCI Yeast Anticancer Drug Screen. Data for the mlh1 rad18 strain (AID 175). The following applies: S. cerevisiae mlh1 rad18 strain growth inhibition, stronger effect = higher value. In short, it runs like this:
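Vehicle-treated cultures served as the reference for growth inhibition in a yeast strain carrying DNA damage repair alterations exposed to each compound.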

The mark [7] stands for this setting: at 5.0 µM (retest, dose inferred, filed as 0.5).
The mark [8] stands for this setting: at 50.0 µM (retest, dose inferred, filed as 5.0).

Compounds without any hit were thinned out: in the full panel of roughly 79,000, 15% have a hit. A number with no mark means an inactive call. Activity calls are given as the source filed them. Cut-off read from the data, not from the text of the source: active = growth inhibition above about 70%; inactive = the rest.

As for `N#CC#Cc1cccc(C#CC#N)c1`, the growth inhibition in experiment [1] (setting [7]) was 98% (active); in experiment [1] (setting [8]), 98% (active); in experiment [1] (at 50.0 µM), 98% (active); in experiment [2] (setting [7]), 99% (active); in experiment [2] (setting [8]) it was 99% (active); in experiment [2] (at 50.0 µM), 98.9% (active). Further, the growth inhibition in experiment [3] (setting [7]) is 99% (active); in experiment [3] (setting [8]) it was 99% (active); in experiment [3] (at 50.0 µM), 50%; in experiment [4] (setting [7]) it was 99% (active); in experiment [4] (setting [8]), 98% (active); in experiment [4] (at 50.0 µM), 98.8% (active). For the same compound, the growth inhibition in experiment [5] (setting [7]) was 98% (active); in experiment [5] (setting [8]), 98% (active); in experiment [5] (at 50.0 µM) it was 98.9% (active); in experiment [6] (setting [7]), 99% (active); in experiment [6] (setting [8]) it was 98% (active); in experiment [6] (at 50.0 µM), 99.2% (active).

On to `NC1C(=O)C2CCCCC2C(=O)C1C(=O)c1ccccc1` (stereo not given), for which the growth inhibition was -2% in experiment [1] (setting [7]); 28% in experiment [1] (setting [8]); -0.5% in experiment [1] (at 50.0 µM); 4% in experiment [2] (setting [7]); 17% in experiment [2] (setting [8]); 16.4% in experiment [2] (at 50.0 µM). In addition, the growth inhibition in experiment [3] (setting [7]) was -1%; in experiment [3] (setting [8]) it was -6%; in experiment [3] (at 50.0 µM), 23.4%; in experiment [4] (setting [7]) it was 1%; in experiment [4] (setting [8]) it was 10%; in experiment [4] (at 50.0 µM) it was -55.4%. Moreover, the growth inhibition in experiment [5] (setting [7]) was 5%; in experiment [5] (setting [8]), 49%; in experiment [5] (at 50.0 µM), 73.9% (active); in experiment [6] (setting [7]), 3%; in experiment [6] (setting [8]), 24%; in experiment [6] (at 50.0 µM), 48.1%.

Consider `O=C(CBr)c1cc(-c2ccc(Cl)cc2)nc2ccccc12`, for which the growth inhibition in experiment [1] (setting [7]) is 86% (active); in experiment [1] (setting [8]), 98% (active); in experiment [1] (at 50.0 µM) it was 98.9% (active); in experiment [2] (setting [7]), 95% (active); in experiment [2] (setting [8]), 99% (active); in experiment [2] (at 50.0 µM), 99% (active). For the same compound, the growth inhibition in experiment [3] (setting [7]) was 100% (active); in experiment [3] (setting [8]), 99% (active); in experiment [3] (at 50.0 µM), 99% (active); in experiment [4] (setting [7]) it was 35%; in experiment [4] (setting [8]) it was 98% (active); in experiment [4] (at 50.0 µM), 98% (active). The growth inhibition is 95% (active) in experiment [5] (setting [7]); 99% (active) in experiment [5] (setting [8]); 98.7% (active) in experiment [5] (at 50.0 µM); 97% (active) in experiment [6] (setting [7]); 98% (active) in experiment [6] (setting [8]); 98.8% (active) in experiment [6] (at 50.0 µM).

Turning to `O=[N+]([O-])c1cc(C(F)(F)F)cc([N+](=O)[O-])c1N1CCCC(n2cccc2)C1` (stereo not given), the growth inhibition in experiment [1] (setting [7]) is -11%; in experiment [1] (setting [8]), 21%; in experiment [1] (at 50.0 µM), 34.6%; in experiment [2] (setting [7]), -6%; in experiment [2] (setting [8]) it was 19%; in experiment [2] (at 50.0 µM), 45.8%. Further, the growth inhibition in experiment [3] (setting [7]) was -4%; in experiment [3] (setting [8]), 26%; in experiment [3] (at 50.0 µM), 58.3%; in experiment [4] (setting [7]) it was 7%; in experiment [4] (setting [8]), 28%; in experiment [4] (at 50.0 µM), 34.1%. For the same compound, the growth inhibition was -9% in experiment [5] (setting [7]); 55% in experiment [5] (setting [8]); 71.2% (active) in experiment [5] (at 50.0 µM); 1% in experiment [6] (setting [7]); 33% in experiment [6] (setting [8]); 47.9% in experiment [6] (at 50.0 µM).

Turning to `Cc1cc(Cc2cccc(Cl)c2)ccc1O`, the growth inhibition in experiment [1] (setting [7]) is -8%; in experiment [1] (setting [8]), 99% (active); in experiment [1] (at 50.0 µM), 99.5% (active); in experiment [2] (setting [7]), -34%; in experiment [2] (setting [8]), 99% (active); in experiment [2] (at 50.0 µM), 99.7% (active). For the same compound, the growth inhibition in experiment [3] (setting [7]) is -2%; in experiment [3] (setting [8]), 99% (active); in experiment [3] (at 50.0 µM) it was 99.3% (active); in experiment [4] (setting [7]), -21%; in experiment [4] (setting [8]) it was 99% (active); in experiment [4] (at 50.0 µM), 99.4% (active). Besides, the growth inhibition in experiment [5] (setting [7]) is -20%; in experiment [5] (setting [8]) it was 99% (active); in experiment [5] (at 50.0 µM) it was 99.6% (active); in experiment [6] (setting [7]), -8%; in experiment [6] (setting [8]), 99% (active); in experiment [6] (at 50.0 µM) it was 99.5% (active).

Take `Cc1cc(NC(=S)SCc2ccc(Cl)cc2)ccc1Br`: the growth inhibition in experiment [1] (setting [7]) was 35%; in experiment [1] (setting [8]), 98% (active); in experiment [1] (at 50.0 µM), 91.3% (active); in experiment [2] (setting [7]), 26%; in experiment [2] (setting [8]) it was 99% (active); in experiment [2] (at 50.0 µM), 92.7% (active). In addition, the growth inhibition in experiment [3] (setting [7]) was 47%; in experiment [3] (setting [8]) it was 99% (active); in experiment [3] (at 50.0 µM) it was 91.3% (active); in experiment [4] (setting [7]) it was 37%; in experiment [4] (setting [8]), 99% (active); in experiment [4] (at 50.0 µM), 88.8% (active). In addition, the growth inhibition in experiment [5] (setting [7]) is 55%; in experiment [5] (setting [8]) it was 100% (active); in experiment [5] (at 50.0 µM), 91.2% (active); in experiment [6] (setting [7]), 25%; in experiment [6] (setting [8]), 99% (active); in experiment [6] (at 50.0 µM), 91.2% (active).

`O=C(Cc1nc2ccc(Cl)cc2nc1CC(=O)c1ccccc1)c1ccccc1`: the growth inhibition in experiment [1] (setting [7]) was 10%; in experiment [1] (setting [8]), 96% (active); in experiment [1] (at 50.0 µM), 95.2% (active); in experiment [2] (setting [7]), 2%; in experiment [2] (setting [8]), 93% (active); in experiment [2] (at 50.0 µM), 85.5% (active). Moreover, the growth inhibition in experiment [3] (setting [7]) is -2%; in experiment [3] (setting [8]) it was 94% (active); in experiment [3] (at 50.0 µM), 61.7%; in experiment [4] (setting [7]) it was -5%; in experiment [4] (setting [8]), 92% (active); in experiment [4] (at 50.0 µM) it was 67.3%. The growth inhibition in experiment [5] (setting [7]) is -1%; in experiment [5] (setting [8]), 97% (active); in experiment [5] (at 50.0 µM), 77.5% (active); in experiment [6] (setting [7]) it was 7%; in experiment [6] (setting [8]), 96% (active); in experiment [6] (at 50.0 µM), 96.3% (active).

`CC(C)(C)c1ccc(C(=O)C[n+]2ccc(Cl)c3ccc(Cl)cc32)cc1`: the growth inhibition in experiment [1] (setting [7]) is 0%; in experiment [1] (setting [8]), 98% (active); in experiment [1] (at 50.0 µM) it was 99% (active); in experiment [2] (setting [7]) it was 1%; in experiment [2] (setting [8]) it was 99% (active); in experiment [2] (at 50.0 µM), 99.3% (active). For the same compound, the growth inhibition in experiment [3] (setting [7]) is 0%; in experiment [3] (setting [8]) it was 99% (active); in experiment [3] (at 50.0 µM), 62.9%; in experiment [4] (setting [7]) it was -2%; in experiment [4] (setting [8]), 97% (active); in experiment [4] (at 50.0 µM), 53.5%. Also, the growth inhibition in experiment [5] (setting [7]) is 2%; in experiment [5] (setting [8]), 98% (active); in experiment [5] (at 50.0 µM), -1.75%; in experiment [6] (setting [7]), 1%; in experiment [6] (setting [8]) it was 99% (active); in experiment [6] (at 50.0 µM) it was 99.2% (active).

`CCCCCCCCCC(=O)CC(=O)c1ccc(O)cc1O`: the growth inhibition was 33% in experiment [1] (setting [7]); 96% (active) in experiment [1] (setting [8]); 86.5% (active) in experiment [1] (at 50.0 µM); 27% in experiment [2] (setting [7]); 97% (active) in experiment [2] (setting [8]); 89.5% (active) in experiment [2] (at 50.0 µM). Besides, the growth inhibition in experiment [3] (setting [7]) was 50%; in experiment [3] (setting [8]) it was 98% (active); in experiment [3] (at 50.0 µM) it was 89.7% (active); in experiment [4] (setting [7]) it was 37%; in experiment [4] (setting [8]), 97% (active); in experiment [4] (at 50.0 µM), 88.6% (active). The growth inhibition is 39% in experiment [5] (setting [7]); 98% (active) in experiment [5] (setting [8]); 89.2% (active) in experiment [5] (at 50.0 µM); 48% in experiment [6] (setting [7]); 97% (active) in experiment [6] (setting [8]); 87.5% (active) in experiment [6] (at 50.0 µM).

Consider `CCC(C)Sc1nc2c([nH]1)c(=S)n(C)c(=O)n2C` (stereo not given), for which the growth inhibition was 9% in experiment [1] (setting [7]); 39% in experiment [1] (setting [8]); 87.7% (active) in experiment [1] (at 50.0 µM); 20% in experiment [2] (setting [7]); 52% in experiment [2] (setting [8]); 96% (active) in experiment [2] (at 50.0 µM). Further, the growth inhibition is 5% in experiment [3] (setting [7]); -19% in experiment [3] (setting [8]); 96.7% (active) in experiment [3] (at 50.0 µM); -3% in experiment [4] (setting [7]); 17% in experiment [4] (setting [8]); 23.9% in experiment [4] (at 50.0 µM). The growth inhibition was 16% in experiment [5] (setting [7]); 49% in experiment [5] (setting [8]); 95.7% (active) in experiment [5] (at 50.0 µM); 1% in experiment [6] (setting [7]); 24% in experiment [6] (setting [8]); 95.2% (active) in experiment [6] (at 50.0 µM).

Values taken from PubChem BioAssay (NCI).
